High-throughput results (PubChem BioAssay)
The sample as a whole holds a higher share of hits than the screen did.
FBPA Giardia inh = qHTS Assay for Inhibitors of Fructose-1,6-bisphosphate Aldolase from Giardia Lamblia | A8B2U2 | purified Giardia FBPA | Potency, µM (doses to about 59.6 µM), hits mostly inhibitors | 290,000 tested, 0.71% active | AID 2451, 2010; note: nearly all actives have a fitted effect of over 55% in size
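Giardia FBPA (40 nM reagent) was preincubated 10 min at RT with compound (up to 57.5 uM final), then substrate plus GAPDH/TPI/NAD/arsenate coupling system with diaphorase/resazurin was added; resorufin fluorescence (525/598 nm) was read after 20 min.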
LmPK inhibitor = qHTS Assay for Inhibitors of Leishmania Mexicana Pyruvate Kinase (LmPK). Q27686. purified LmPK, Kinase-Glo ATP luminescence, 1 h. Potency, µM (doses to about 57.5 µM), most hits filed as inhibitors. 290,000 tested, 0.37% active
Target sequence (Q27686 whole entry, looked up): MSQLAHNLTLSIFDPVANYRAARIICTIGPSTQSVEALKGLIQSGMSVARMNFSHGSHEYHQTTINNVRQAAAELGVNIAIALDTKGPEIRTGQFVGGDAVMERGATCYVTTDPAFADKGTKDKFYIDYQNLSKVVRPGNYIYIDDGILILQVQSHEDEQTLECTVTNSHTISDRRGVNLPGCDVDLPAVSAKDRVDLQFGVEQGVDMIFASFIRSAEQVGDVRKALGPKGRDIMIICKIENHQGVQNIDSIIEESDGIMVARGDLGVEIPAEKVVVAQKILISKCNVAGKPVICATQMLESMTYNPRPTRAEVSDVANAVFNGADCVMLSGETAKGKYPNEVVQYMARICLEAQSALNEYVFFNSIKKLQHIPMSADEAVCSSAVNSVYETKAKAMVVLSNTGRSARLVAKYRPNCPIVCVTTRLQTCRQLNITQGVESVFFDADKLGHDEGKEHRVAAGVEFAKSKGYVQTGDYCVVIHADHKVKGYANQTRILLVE
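Kinase-Glo luminescence read after 1 h RT reaction of 0.1 nM LmPK with 0.5 mM PEP and 0.1 mM ADP. Activity scaled between uninhibited and enzyme-free controls.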
RE007 growth inh = qHTS Assay for Inhibitors of the HIV-1 protein Vpr; S. pombe RE007 Vpr strain, BacTiter-Glo ATP luminescence, 24 h; Potency, µM (series often up to 92.2 µM), actives largely listed as inhibitors; 360,000 tested, 0.21% active; active = well fitted falling curve with a large enough effect; inconclusive = small, poorly fitted or top-dose-only effect; inactive = no such curve, though single readings can be large or run the other way; note: nearly all actives have a fitted effect of over 50% in size
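Fission yeast strain RE007, carrying one chromosomally integrated HIV-1 vpr copy, was seeded at OD 0.01 in PMG+AL medium with 23 nL pinned compound. After 24 h at 30 °C and 99% humidity, viability was read by BacTiter-Glo luminescence.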
Shiga inhibitor = A qHTS for Small Molecule Inhibitors of Shiga Toxin; AID 2315, 2010; 290,000 tested, 9.2% active; inhibition, % at 38.7 µM; Vero cells, Shiga toxin protein synthesis inhibition reporter; in the data active = inhibition mostly above about 28%, no sharp cut-off; inactive = mostly below about 43%
TbPYK inhibitor = qHTS of Trypanosoma Brucei Inhibitors. TbPYK enzyme, Kinase-Glo Plus ATP luminescence, 45 min. Potency, µM (doses to about 76.8 µM), hits mostly inhibitors. 410,000 tested, 0.12% active; note: nearly all actives have a fitted effect of over 50% in size
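Screened from lowest to highest concentration, compounds were pinned into TbPYK/substrate mixtures, and ADP (130 uM final) was added. Plates sat at room temperature for 45 min prior to Kinase-Glo Plus detection by luminescence.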
CHX counter = Cycloheximide Counterscreen for Small Molecule Inhibitors of Shiga Toxin | cell reporter, cycloheximide protein synthesis inhibition counterscreen | max response, % | 300,000 tested, 12% active | AID 2314, 2010; in the data active = max response mostly above about 13%, no sharp cut-off; inactive = mostly below about 14%; note: read at 38.3 µM for the half of the compounds with a filed dose
Each line names hits and unclear results; the compound was inactive in the other large screens. Unless noted, calls come from the whole dose curve; as a rule, active = well fitted curve in the direction sought with a large enough effect; inconclusive = small, poorly fitted or top-dose-only effect, or another doubt; inactive = no such curve, though single readings can be large; an effect the other way counts as inactive or inconclusive.

Fc1ccccc1NC(=S)NCCc1ccccc1	RE007 growth inh inconclusive, Shiga inhibitor 59.4, CHX counter 39.0
O=c1c2ccccc2nnn1CSc1nnc2sc3ccccc3n12	LmPK inhibitor inconclusive, Shiga inhibitor 79.2, CHX counter 37.8 (no result: RE007 growth inh, TbPYK inhibitor)
Cc1c(N=Nc2ccc(O)cc2)c(=O)n(-c2ccccc2)n1C	none
CC(C)(C)c1ccc(-c2n[nH]c(=S)n2C2CCCC2)cc1	LmPK inhibitor 10µM, TbPYK inhibitor inconclusive
COc1ccc(CN(C)C(=O)c2ccc3c(=O)n4c(nc3c2)CCC4)cc1	Shiga inhibitor 110.2, CHX counter 44.0 (no result: FBPA Giardia inh)
CC(C1CC2CCC1C2)n1c(-c2cccs2)n[nH]c1=S (stereo not given)	LmPK inhibitor 5.01µM, TbPYK inhibitor inconclusive
COc1cccc(-c2nnc(NC(=O)Cc3cccs3)s2)c1	CHX counter 22.1
Cc1cccc(OCC2=N/C(=C\N(C)C)C(=O)O2)c1	CHX counter 21.5
Fc1ccccc1NC(=S)NCCc1ccc(Cl)cc1	Shiga inhibitor 73.9, CHX counter 53.5 (no result: FBPA Giardia inh)
CC(=O)Nc1cc(Cl)c(N=Cc2ccc(O)cc2O)cc1Cl	FBPA Giardia inh inconclusive
CC(C)(C)c1ccc(C(=O)NC(=S)Nn2cnnc2)cc1	FBPA Giardia inh inconclusive, Shiga inhibitor 120.4, CHX counter 18.5
Cc1nc(CS(=O)(=O)c2ccccc2)cc(Sc2ccc(Cl)cc2)n1	Shiga inhibitor 55.3, CHX counter 27.2
Cc1ccc2c(c1)Cc1c(C(=O)NN3CCCCC3)nn(-c3ccc(Cl)cc3Cl)c1-2	FBPA Giardia inh inconclusive (no result: LmPK inhibitor, RE007 growth inh, TbPYK inhibitor)
Cc1cccc(-c2ccc(C=Nc3c(C)n(C)n(-c4ccccc4)c3=O)o2)c1	CHX counter 28.1
CN(C(=O)c1ccc2c(=O)n3c(nc2c1)CCCCC3)c1ccccc1F	CHX counter 16.9
COc1ccc(-c2nn3c(-c4ccc(C)cc4)nnc3c3ccccc23)cc1	none (no result: FBPA Giardia inh, LmPK inhibitor, RE007 growth inh, Shiga inhibitor, CHX counter)
CCOc1cccc(C(=O)NC2CCCCC2)c1	Shiga inhibitor 101.1, CHX counter 29.6
CCN(CC)c1ccc(NC(=O)C2COc3ccc(OC)cc3C2)c(C)c1 (stereo not given)	none (no result: FBPA Giardia inh, LmPK inhibitor, RE007 growth inh, Shiga inhibitor, CHX counter)
O=C(Nc1ccc(Br)cn1)c1ccc2ccccc2c1	CHX counter 29.4 (no result: Shiga inhibitor)
COc1ccc(CNC(=O)Cc2ccc(NC(=O)N3CCSc4ncccc43)cc2)cc1	none (no result: FBPA Giardia inh, LmPK inhibitor, RE007 growth inh, Shiga inhibitor, CHX counter)
N#C/C(=C\c1ccc2c(c1)OCCO2)C(=O)NC1CCCCC1	CHX counter 39.1
CCOC(=O)c1c(S(=O)(=O)N2CCC(C(=O)Nc3ccc(F)cc3F)CC2)c(C)n(C)c1C	none (no result: FBPA Giardia inh, LmPK inhibitor, RE007 growth inh, Shiga inhibitor, CHX counter)
CCCCc1ccc(-c2nn[nH]n2)nc1	none (no result: FBPA Giardia inh, LmPK inhibitor, Shiga inhibitor, CHX counter)
COc1ccc(-c2cc(C3C4C=CCC(C)C4C(=O)N3Cc3ccccc3)ccc2F)cc1OC (stereo not given)	Shiga inhibitor 62.6, CHX counter 51.4 (no result: LmPK inhibitor, RE007 growth inh, TbPYK inhibitor)
Cc1ccc(C)c(NC(=O)/C(C#N)=C/c2ccc[nH]2)c1	CHX counter 33.0 (no result: FBPA Giardia inh)
CNS(=O)(=O)c1cn(CC(=O)Nc2ccc(OC)cc2OC)cc1S(=O)(=O)NC	none (no result: FBPA Giardia inh, LmPK inhibitor, RE007 growth inh, Shiga inhibitor, CHX counter)
COc1ccccc1C(=O)Nc1ccccc1SCc1cc(=O)c2ccccc2[nH]1	none (no result: FBPA Giardia inh, LmPK inhibitor, RE007 growth inh, Shiga inhibitor, CHX counter)
Cc1ccc(OCC(=O)Nc2ccccc2C(=O)OCc2cc(=O)n3nc(C4CC4)sc3n2)cc1	none (no result: FBPA Giardia inh, LmPK inhibitor, RE007 growth inh, Shiga inhibitor, CHX counter)
Cc1ccc(Cl)cc1-n1ncc2c(Nc3cccc(C)c3C)ncnc21	none (no result: FBPA Giardia inh, LmPK inhibitor, RE007 growth inh, Shiga inhibitor, CHX counter)
Cn1c(-c2ccc(C(C)(C)C)cc2)n[nH]c1=S	Shiga inhibitor 59.2, TbPYK inhibitor inconclusive, CHX counter 36.1
O=C(Cn1c(=O)nc(-c2ccccc2F)c2cc(Cl)ccc21)NCCCc1ccccc1	none (no result: FBPA Giardia inh, LmPK inhibitor, RE007 growth inh, Shiga inhibitor, CHX counter)
S=c1[nH]nc(-c2cccs2)n1C1CCCCC1	FBPA Giardia inh inconclusive, LmPK inhibitor 3.55µM, TbPYK inhibitor 7.08µM
O=c1c2ccccc2nnn1CSc1ccccc1F	LmPK inhibitor inconclusive, Shiga inhibitor 55.3, CHX counter 63.1
CCOC(=O)C1(C)C=C(Nc2ccc(C(N)=O)cc2)C(=O)N1c1ccccc1 (stereo not given)	none (no result: FBPA Giardia inh, LmPK inhibitor, RE007 growth inh, Shiga inhibitor, CHX counter)
NNC(=S)NC1CC2CC1C1C=CCC21 (stereo not given)	FBPA Giardia inh inconclusive, CHX counter 12.1
CCCCOc1ccc(-c2nc(/C=N/c3nccs3)c(O)o2)cc1	none
CC(C)=N/N=C(\N)SCc1ccccc1	CHX counter 18.6
CCOC(=O)c1ccc(NC(=O)CC(=O)Nc2ccc3nc4n(c(=O)c3c2)CCCCC4)cc1	none (no result: FBPA Giardia inh, LmPK inhibitor, RE007 growth inh, Shiga inhibitor, CHX counter)
COc1ccccc1CNC(=O)c1ccc(N2CCCC2)c(NC(=O)NCCC(C)C)c1	none (no result: FBPA Giardia inh, LmPK inhibitor, RE007 growth inh, Shiga inhibitor, CHX counter)
CCOCc1nnc(NC(=O)c2cc(OC)cc(OC)c2)s1	none
Cc1cc(N)ccc1N=Nc1c(C)n(C)n(-c2ccccc2)c1=O	CHX counter 30.9
COc1ccc(C2C3C=CCC(c4cccc(/C=C/c5ccccc5)c4)C3C(=O)N2Cc2ccccc2)cc1Cl (stereo not given)	Shiga inhibitor 35.9, CHX counter 36.3 (no result: LmPK inhibitor, RE007 growth inh, TbPYK inhibitor)
Cc1cc(=O)[nH]c(SCn2nnc3ccccc3c2=O)n1	none
C[Si](C)(C)C#Cc1ccccc1NC(=S)Nc1ccccc1	none (no result: LmPK inhibitor, RE007 growth inh, Shiga inhibitor, TbPYK inhibitor, CHX counter)
Cc1cccc(OCc2nc(C)cc(=O)[nH]2)c1	none
Cc1ccc2nc(SCn3nnc4ccccc4c3=O)[nH]c2c1	Shiga inhibitor 98.3, CHX counter 65.2
Cc1ccc(S(=O)(=O)N2CCCc3cc(NC(=O)c4ccc(C(F)(F)F)cc4)ccc32)cc1	none (no result: FBPA Giardia inh, LmPK inhibitor, RE007 growth inh, Shiga inhibitor, CHX counter)
Fc1cccc(NC(=S)NCCc2ccccc2)c1	Shiga inhibitor 96.3, CHX counter 45.4
Cc1ccc2c(c1)C(=O)C1(O)CCN(c3ccccc3)C1=N2 (stereo not given)	CHX counter 36.3 (no result: LmPK inhibitor, RE007 growth inh, TbPYK inhibitor)
CCCCc1ccc(-c2ccc(Br)cc2O)nc1	Shiga inhibitor 85.6, CHX counter 49.4
